Test results from the OligoGym collection.

Biological target: BZW1
Test: pooled miR-30 sensor sort-seq; sequence = guide strand
Settings: shRNA
Note: reference of the scale not given here.

Sequence | sensor-assay potency score (higher = more potent)
TAATACAGTCTTGAAACTGAGT | -0.709
TTCTTCTTCAGCATTTTTGAGC | -0.679
TTGCTCAAGGAAAACACTCTTC | -0.371
TTCTTCAGCATTTTTGAGCCAT | -0.303
TTACTTCATCTTCAAAACCTTT | -1.14
TTCAAGAACAGCAGCAGCTTTT | -0.773

Biological target: C10orf129
Test: as above
Settings: shRNA

Sequence | sensor-assay potency score (higher = more potent)
TGACACAGAAACACACAGGCTC | 0.78
ATAGCTCTTATCTGACACCAGG | -1.02
AACTTGAATCAACTTCTTGAAA | -1.71
TTTAGAACAGTCTCAGGGCAGA | -0.497
AACTTCTTGAAATCCAACCACC | -1.25
TAGCTCTTATCTGACACCAGGA | -0.145
TACATCTCTGGATTTGCAGATA | -0.615
TTCTTGAAATCCAACCACCCAT | -0.764
TTATCTGACACCAGGAGCTTGG | -0.78
ATACTGGGAATACTCGACCATT | -1.34
TCTTGAAATCCAACCACCCATC | -1.29
TGTAGGTCTGCTTTGGAGGGGC | -0.275

Biological target: C10orf27
Test: as above
Settings: shRNA

Sequence | sensor-assay potency score (higher = more potent)
TTGGATGTGGGTCACGTGCTGG | -0.839
TTCTTCTCCAGTTTCAGCTCAG | -0.249
TTTCGCTTTTTGTAAAAGGTGA | -0.648
TTCGATGTCTTCTTCTCTGTGT | 0.791
TTTTGTAAAAGGTGATATCTTC | -0.0398
TTCTTCTCTGTGTTCTGGCTTG | -0.353
TAAAAGGTGATATCTTCGTTTT | -1.08
TTTAGTAAGAGTTTTCACGGTA | 0.259
TATCTTCGTTTTCTTCGGGGAT | -0.791
ATATCTTCGTTTTCTTCGGGGA | -0.103
TGATATCTTCGTTTTCTTCGGG | 0.224
TCGAAATCCACAATCCCTGGGA | 0.448

Biological target: C11orf49
Test: as above
Settings: shRNA

Sequence | sensor-assay potency score (higher = more potent)
TCGTCCATGAGCACAATCCTGG | -1.16
TTTTGCAAGTGAAATCATCTTC | 0.664
TTCTCCAACAGGCCACAGCGGT | -1.61
TTTCACATGTTTGTTTAGCTAT | -0.281
TTCATGGTCAGCAAATCGCCAT | -0.72
TTCTGAGTGAGCTCCAGCGGGA | -1.01
AAATATTCAGTGAAGAACCTGG | 0.285
TAACACTAGGGTAAACCCCTGG | -0.37
TTAGCTATTAGACACAAAGGGG | -0.469
TAGCTATTAGACACAAAGGGGT | -0.34
